# Results taken from the supplement of paper PMC10849652.
# About 7,900 targets were measured; listed, in parts, are those with a hit and a random draw of the rest. About 0.6% of all pairs of compound and target were hits. A number with no mark means an inactive call.
# Experiments:
# Assay in all cases: log2 fold change, soluble protein after heating vs DMSO (PISA); higher = thermal stabilisation; K562 cells, 10 uM, 30 min; active = over 0.2 and 3.5 SD of the protein, either way, in both replicates (recomputed)
# [1] = compound: COC1=CC=C(C=C1)CN2C=CC3=C2C=C(C=C3)C(=O)NO
# Summary of the method: (§1)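 K562 cells at 2×10^6 cells/mL were treated with 10 μM compound for 30 min. Aliquots were heated for 3 min across 48°C-58°C, pooled, and extracted in PBS with 0.5% NP-40 at 4°C; soluble protein was the supernatant after 21,000xg for 90 min. Soluble protein was quantified by TMTpro 16plex LC-MS/MS with channel sums equalised, and reported as log2 fold change in thermal stability against DMSO controls, with values from duplicates.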
# filanesib = compound: CON(C)C(=O)N1N=C(c2cc(F)ccc2F)S[C@@]1(CCCN)c1ccccc1 [filanesib]
# Summary of the method: as §1
# zotarolimus = compound: CO[C@H]1C[C@@H]2CC[C@@H](C)[C@@](O)(O2)C(=O)C(=O)N2CCCC[C@H]2C(=O)O[C@H]([C@H](C)C[C@@H]2CC[C@H](n3cnnn3)[C@H](OC)C2)CC(=O)[C@H](C)/C=C(\C)[C@@H](O)[C@@H](OC)C(=O)[C@H](C)C[C@H](C)/C=C/C=C/C=C/1C [zotarolimus]
# Summary of the method: as §1
# idasanutlin = compound: COc1cc(C(=O)O)ccc1NC(=O)[C@@H]1N[C@@H](CC(C)(C)C)[C@](C#N)(c2ccc(Cl)cc2F)[C@H]1c1cccc(Cl)c1F [idasanutlin]
# Summary of the method: as §1
# alisertib = compound: COc1cc(Nc2ncc3c(n2)-c2ccc(Cl)cc2C(c2c(F)cccc2OC)=NC3)ccc1C(=O)O [alisertib]
# Summary of the method: as §1
# [2] = compound: COc1cc2nc(-c3cc(F)ccc3O)nc(N[C@@H]3CNC[C@H]3C(C)(C)O)c2cc1OC
# Summary of the method: as §1
# gefitinib = compound: COc1cc2ncnc(Nc3ccc(F)c(Cl)c3)c2cc1OCCCN1CCOCC1 [gefitinib]
# Summary of the method: as §1
# [3] = compound: COc1cccc2cc(-c3nc([C@H]4CC[C@H](C(=O)O)CC4)n4ncnc(N)c34)[nH]c12
# Summary of the method: as §1
# lapatinib = compound: CS(=O)(=O)CCNCc1ccc(-c2ccc3ncnc(Nc4ccc(OCc5cccc(F)c5)c(Cl)c4)c3c2)o1 [lapatinib]
# Summary of the method: as §1
# pictilisib = compound: CS(=O)(=O)N1CCN(Cc2cc3nc(-c4cccc5[nH]ncc45)nc(N4CCOCC4)c3s2)CC1 [pictilisib]
# Summary of the method: as §1
# [4] = compound: CS(=O)(=O)c1ccc(-c2cnc(N)c(C(=O)Nc3ccccc3)n2)cc1
# Summary of the method: as §1
# crizotinib = compound: C[C@@H](Oc1cc(-c2cnn(C3CCNCC3)c2)cnc1N)c1c(Cl)ccc(F)c1Cl [crizotinib]
# Summary of the method: as §1
# [5] = compound: C[C@@H]1COCCN1C2=NC(=NC(=C2)C3(CC3)S(=O)(=O)C)C4=C5C=CNC5=CC=C4
# Summary of the method: as §1
# [6] = compound: C[C@H](C1=CC=C(C=C1)C(=O)NC2=C3C=CNC3=NC=C2)N
# Summary of the method: as §1
# duvelisib = compound: C[C@H](Nc1ncnc2nc[nH]c12)c1cc2cccc(Cl)c2c(=O)n1-c1ccccc1 [duvelisib]
# Summary of the method: as §1
# gandotinib = compound: Cc1cc(Nc2cc(CN3CCOCC3)c3nc(C)c(Cc4ccc(Cl)cc4F)n3n2)n[nH]1 [gandotinib]
# Summary of the method: as §1
# tozasertib = compound: Cc1cc(Nc2cc(N3CCN(C)CC3)nc(Sc3ccc(NC(=O)C4CC4)cc3)n2)n[nH]1 [tozasertib]
# Summary of the method: as §1
# [7] = compound: Cc1cc(SCc2sc(-c3ccc(C(F)(F)F)cc3)nc2C)ccc1OCC(=O)O
# Summary of the method: as §1
# doramapimod = compound: Cc1ccc(-n2nc(C(C)(C)C)cc2NC(=O)Nc2ccc(OCCN3CCOCC3)c3ccccc23)cc1 [doramapimod]
# Summary of the method: as §1
# ispinesib = compound: Cc1ccc(C(=O)N(CCCN)[C@@H](c2nc3cc(Cl)ccc3c(=O)n2Cc2ccccc2)C(C)C)cc1 [ispinesib]
# Summary of the method: as §1
# Sequence of UniProt P08236 (P08236 whole entry, looked up): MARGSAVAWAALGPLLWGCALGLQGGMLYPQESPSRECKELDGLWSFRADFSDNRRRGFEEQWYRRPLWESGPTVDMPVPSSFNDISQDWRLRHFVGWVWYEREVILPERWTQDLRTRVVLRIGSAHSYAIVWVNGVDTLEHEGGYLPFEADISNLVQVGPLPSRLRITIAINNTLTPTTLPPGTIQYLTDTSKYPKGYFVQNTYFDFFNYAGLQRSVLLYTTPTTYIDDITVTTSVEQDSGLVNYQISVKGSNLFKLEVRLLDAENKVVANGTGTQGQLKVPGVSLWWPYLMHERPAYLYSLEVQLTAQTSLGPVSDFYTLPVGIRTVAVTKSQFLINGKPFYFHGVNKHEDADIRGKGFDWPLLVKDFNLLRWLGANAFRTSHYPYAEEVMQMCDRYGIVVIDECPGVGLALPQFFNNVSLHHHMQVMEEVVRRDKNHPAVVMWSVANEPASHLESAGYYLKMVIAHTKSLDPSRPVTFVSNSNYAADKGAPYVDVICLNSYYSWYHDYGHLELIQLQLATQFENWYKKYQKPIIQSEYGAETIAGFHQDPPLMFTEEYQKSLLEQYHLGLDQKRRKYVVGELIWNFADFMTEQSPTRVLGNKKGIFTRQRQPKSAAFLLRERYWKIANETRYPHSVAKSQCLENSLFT
# Sequence of UniProt P07686 (P07686 whole entry, looked up): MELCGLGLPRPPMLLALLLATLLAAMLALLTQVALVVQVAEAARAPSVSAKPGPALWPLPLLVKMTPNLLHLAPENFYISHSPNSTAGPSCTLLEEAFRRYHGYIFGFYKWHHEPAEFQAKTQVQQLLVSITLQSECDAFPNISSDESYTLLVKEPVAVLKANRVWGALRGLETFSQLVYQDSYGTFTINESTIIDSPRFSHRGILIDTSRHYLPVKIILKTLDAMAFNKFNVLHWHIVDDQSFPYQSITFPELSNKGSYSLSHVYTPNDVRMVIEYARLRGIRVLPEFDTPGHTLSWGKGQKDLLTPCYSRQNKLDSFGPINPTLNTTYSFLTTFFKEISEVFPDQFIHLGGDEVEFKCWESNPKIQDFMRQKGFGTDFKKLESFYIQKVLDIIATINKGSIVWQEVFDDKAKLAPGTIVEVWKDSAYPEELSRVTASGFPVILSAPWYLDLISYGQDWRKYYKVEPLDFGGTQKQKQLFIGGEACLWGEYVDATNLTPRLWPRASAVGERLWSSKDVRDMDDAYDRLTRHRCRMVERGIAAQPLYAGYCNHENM
# Sequence of UniProt P51570 (P51570 whole entry, looked up): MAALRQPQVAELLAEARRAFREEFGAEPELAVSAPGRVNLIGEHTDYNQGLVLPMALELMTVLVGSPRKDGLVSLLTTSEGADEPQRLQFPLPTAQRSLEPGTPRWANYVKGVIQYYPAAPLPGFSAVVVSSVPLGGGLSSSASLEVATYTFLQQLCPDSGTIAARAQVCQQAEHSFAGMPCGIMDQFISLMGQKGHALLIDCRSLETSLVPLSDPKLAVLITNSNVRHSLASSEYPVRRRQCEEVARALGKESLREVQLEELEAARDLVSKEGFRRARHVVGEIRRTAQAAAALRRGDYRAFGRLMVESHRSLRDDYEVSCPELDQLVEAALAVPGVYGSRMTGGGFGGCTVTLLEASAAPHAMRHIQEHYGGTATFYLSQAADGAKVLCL
# Sequence of UniProt P49356 (P49356 whole entry, looked up): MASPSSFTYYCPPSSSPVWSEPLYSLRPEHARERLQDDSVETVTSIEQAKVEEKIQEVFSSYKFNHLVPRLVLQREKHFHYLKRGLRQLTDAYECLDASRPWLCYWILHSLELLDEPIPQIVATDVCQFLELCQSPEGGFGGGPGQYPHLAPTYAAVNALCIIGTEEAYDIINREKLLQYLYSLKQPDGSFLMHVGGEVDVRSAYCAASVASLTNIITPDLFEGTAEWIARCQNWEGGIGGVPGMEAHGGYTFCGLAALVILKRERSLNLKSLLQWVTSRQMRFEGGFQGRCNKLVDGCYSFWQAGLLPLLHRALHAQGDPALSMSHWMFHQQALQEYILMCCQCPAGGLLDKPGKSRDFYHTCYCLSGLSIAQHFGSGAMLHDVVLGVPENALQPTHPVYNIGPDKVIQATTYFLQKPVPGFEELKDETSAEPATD
# Sequence of UniProt O00458 (O00458 whole entry, looked up): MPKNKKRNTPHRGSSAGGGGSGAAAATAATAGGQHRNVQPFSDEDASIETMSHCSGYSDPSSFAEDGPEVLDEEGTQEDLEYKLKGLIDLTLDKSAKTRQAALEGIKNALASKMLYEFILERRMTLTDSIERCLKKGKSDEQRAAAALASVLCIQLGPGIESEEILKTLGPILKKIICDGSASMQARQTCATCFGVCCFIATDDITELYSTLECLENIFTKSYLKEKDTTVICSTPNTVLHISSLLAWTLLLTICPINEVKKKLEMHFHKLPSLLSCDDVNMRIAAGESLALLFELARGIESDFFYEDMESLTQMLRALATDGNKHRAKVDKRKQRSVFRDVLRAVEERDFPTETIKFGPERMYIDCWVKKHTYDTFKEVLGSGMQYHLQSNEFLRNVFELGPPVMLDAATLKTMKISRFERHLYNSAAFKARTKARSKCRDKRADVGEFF
# Sequence of UniProt Q9Y3I1 (Q9Y3I1 whole entry, looked up): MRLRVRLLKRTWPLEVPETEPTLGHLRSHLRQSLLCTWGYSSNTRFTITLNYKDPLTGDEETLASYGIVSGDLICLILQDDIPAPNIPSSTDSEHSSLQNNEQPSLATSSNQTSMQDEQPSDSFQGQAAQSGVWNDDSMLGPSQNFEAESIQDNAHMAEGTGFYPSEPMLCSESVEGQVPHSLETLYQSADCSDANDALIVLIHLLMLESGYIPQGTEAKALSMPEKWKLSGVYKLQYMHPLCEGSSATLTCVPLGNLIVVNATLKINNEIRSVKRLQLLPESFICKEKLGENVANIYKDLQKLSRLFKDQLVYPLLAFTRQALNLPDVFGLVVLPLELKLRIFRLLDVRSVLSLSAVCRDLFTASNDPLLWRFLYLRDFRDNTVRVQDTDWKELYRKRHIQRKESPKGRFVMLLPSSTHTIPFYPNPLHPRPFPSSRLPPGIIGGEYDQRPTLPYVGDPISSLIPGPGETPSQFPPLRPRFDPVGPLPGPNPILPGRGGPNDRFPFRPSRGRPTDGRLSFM
# Sequence of UniProt O95363 (O95363 whole entry, looked up): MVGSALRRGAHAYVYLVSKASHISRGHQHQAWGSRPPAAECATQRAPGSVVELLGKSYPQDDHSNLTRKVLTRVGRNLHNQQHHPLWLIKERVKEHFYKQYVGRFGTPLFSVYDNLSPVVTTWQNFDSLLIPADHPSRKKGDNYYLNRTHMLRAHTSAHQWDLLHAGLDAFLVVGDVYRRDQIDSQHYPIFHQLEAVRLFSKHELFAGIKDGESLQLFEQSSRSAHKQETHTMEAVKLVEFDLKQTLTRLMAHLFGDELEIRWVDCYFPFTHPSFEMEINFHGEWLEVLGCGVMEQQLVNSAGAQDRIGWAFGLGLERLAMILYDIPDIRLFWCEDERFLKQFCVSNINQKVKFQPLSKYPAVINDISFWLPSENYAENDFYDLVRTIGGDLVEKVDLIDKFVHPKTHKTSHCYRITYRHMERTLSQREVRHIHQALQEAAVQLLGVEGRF
# Sequence of UniProt O76003 (O76003 whole entry, looked up): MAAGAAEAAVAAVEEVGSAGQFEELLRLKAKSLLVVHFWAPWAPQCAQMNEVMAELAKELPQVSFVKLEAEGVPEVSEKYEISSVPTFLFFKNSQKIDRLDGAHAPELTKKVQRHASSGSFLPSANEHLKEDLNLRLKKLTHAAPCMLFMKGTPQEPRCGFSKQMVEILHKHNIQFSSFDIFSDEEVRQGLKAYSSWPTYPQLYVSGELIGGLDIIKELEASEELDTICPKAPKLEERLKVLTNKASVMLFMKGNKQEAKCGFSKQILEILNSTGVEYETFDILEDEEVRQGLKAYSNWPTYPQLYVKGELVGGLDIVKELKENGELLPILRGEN
# Sequence of UniProt Q9H4A6 (Q9H4A6 whole entry, looked up): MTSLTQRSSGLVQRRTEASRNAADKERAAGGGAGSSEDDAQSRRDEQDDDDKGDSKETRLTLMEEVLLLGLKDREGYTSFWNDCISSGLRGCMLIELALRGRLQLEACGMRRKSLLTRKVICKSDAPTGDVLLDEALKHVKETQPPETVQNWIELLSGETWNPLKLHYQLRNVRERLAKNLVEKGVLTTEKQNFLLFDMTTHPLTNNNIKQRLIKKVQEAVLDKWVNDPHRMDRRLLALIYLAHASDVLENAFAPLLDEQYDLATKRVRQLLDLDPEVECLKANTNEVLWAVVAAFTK
# Sequence of UniProt Q9BTY2 (Q9BTY2 whole entry, looked up): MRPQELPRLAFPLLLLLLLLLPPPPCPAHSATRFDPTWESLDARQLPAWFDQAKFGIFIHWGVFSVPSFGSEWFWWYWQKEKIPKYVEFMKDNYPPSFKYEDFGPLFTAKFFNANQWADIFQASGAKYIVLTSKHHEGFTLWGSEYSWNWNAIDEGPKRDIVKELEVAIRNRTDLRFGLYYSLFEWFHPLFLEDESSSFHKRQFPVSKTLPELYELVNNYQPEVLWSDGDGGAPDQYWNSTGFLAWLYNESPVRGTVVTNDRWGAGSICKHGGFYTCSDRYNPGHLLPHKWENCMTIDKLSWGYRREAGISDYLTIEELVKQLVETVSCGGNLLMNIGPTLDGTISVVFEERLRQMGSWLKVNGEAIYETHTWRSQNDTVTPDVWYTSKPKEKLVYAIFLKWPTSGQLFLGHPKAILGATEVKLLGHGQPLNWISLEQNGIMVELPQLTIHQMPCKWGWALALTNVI
# Sequence of UniProt P0CL80 (P0CL80 whole entry, looked up): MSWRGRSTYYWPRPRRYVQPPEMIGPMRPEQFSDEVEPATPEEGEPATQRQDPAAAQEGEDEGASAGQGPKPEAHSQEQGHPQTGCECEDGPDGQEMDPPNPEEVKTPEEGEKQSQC
Target,log2 fold change [1],log2 fold change (filanesib),log2 fold change (zotarolimus),log2 fold change (idasanutlin),log2 fold change (alisertib),log2 fold change [2],log2 fold change (gefitinib),log2 fold change [3],log2 fold change (lapatinib),log2 fold change (pictilisib),log2 fold change [4],log2 fold change (crizotinib),log2 fold change [5],log2 fold change [6],log2 fold change (duvelisib),log2 fold change (gandotinib),log2 fold change (tozasertib),log2 fold change [7],log2 fold change (doramapimod),log2 fold change (ispinesib)
GAGE12F (UniProt P0CL80),-0.007,0.02,-0.054,0.055,-0.312,-0.02,-0.03,0.123,-0.028,0.108,0.019,0.034,0.092,0.081,0.039,0.072,0.006,0.03,0.043,0.009
GLRX3 (UniProt O76003),0.005,-0.056,0.056,-0.001,-0.063,0.012,-0.009,-0.018,0.062,-0.003,0.03,0.098,0.06,-0.068,0.043,-0.094,0.077,0.041,-0.075,0.068
HRC (UniProt P23327),-0.089,0.019,-0.032,0.035,-0.059,-0.008,0.035,-0.007,-0.039,0.017,0.027,0.096,-0.342 (active),0.012,0.062,0.064,-0.053,-0.033,-0.033,0.037
IFRD1 (UniProt O00458),-0.07,-0.017,0.071,-0.042,-0.008,-0.25,0.199,0.253,0.069,0.214,0.347,0.004,0.37 (active),0.013,0.002,0.104,0.035,-0.003,0,-0.006
IFI30 (UniProt P13284),0.04,0.061,0.06,0.027,-0.11,-0.133,-0.035,0.01,0.147,-0.02,0.013,-0.011,-0.083,-0.02,-0.129,0.042,0.027,0.035,-0.044,0.002
GEMIN5 (UniProt Q8TEQ6),0.017,0.037,0.039,-0.024,-0.041,-0.235 (active),0.013,-0.035,0.015,-0.021,-0.004,-0.047,0.038,0.02,-0.006,-0.082,0.016,0.055,-0.001,-0.088
FUCA2 (UniProt Q9BTY2),-0.094,0.002,-0.019,0.177,-0.044,0.011,-0.013,0.045,0.025,0.011,0.021,-0.002,0.017,-0.05,0.007,0.041,-0.008,0.014,0.058,-0.001
HEXB (UniProt P07686),0.012,-0.092,-0.042,0.018,-0.058,0.017,0.005,0.044,-0.001,0.021,-0.009,-0.377 (active),0.058,-0.021,0.008,-0.013,0.012,-0.031,-0.007,-0.128
FBXO7 (UniProt Q9Y3I1),0.037,-0.069,-0.026,-0.04,-0.082,0.082,-0.023,0.011,-0.082,0.036,0.038,0.041,0.061,-0.023,0.015,-0.194,-0.018,0.083,-0.029,0.098
FNTB (UniProt P49356),0.088,0.26,0.159,-0.024,-0.074,-0.057,0.02,0.024,0.18,-0.165,0.104,0.054,-0.035,-0.137,0.085,0.169,-0.012,-0.043,-0.012,0.109
GOLPH3 (UniProt Q9H4A6),0.011,-0.03,0.048,-0.057,-0.024,0.131,0.023,0.012,-0.055,-0.051,-0.028,0.176,0.006,-0.038,0.047,-0.112,0.024,0.012,-0.011,0.379 (active)
HPCAL1 (UniProt P37235),-0.085,-0.128,-0.017,-0.062,0.002,-0.012,-0.021,0.06,-0.027,0.013,0.015,0.011,0.08,-0.047,0.032,-0.033,0.024,-0.014,-0.027,-0.054
FARS2 (UniProt O95363),-0.171,-0.122,-0.049,-0.076,0.137,0.033,-0.114,0.113,-0.061,0.071,0.004,-0.043,0.088,0.041,0.073,-0.021,0.045,0.06,-0.023,-0.157
FLNA (UniProt P21333),0.042,0.026,0.043,-0.066,0.036,0.039,0.03,-0.095,-0.049,0.031,0.014,-0.078,-0.01,0.04,-0.014,-0.045,0.108,0.127,-0.013,-0.025
GUSB (UniProt P08236),-0.063,-0.016,0.014,0.034,0.022,-0.084,-0.013,-0.027,0.016,0.098,0.053,0.004,-0.018,0.063,0.066,0.051,0.006,-0.039,0.042,-0.03
GALK1 isoform 2 (UniProt P51570),-0.023,-0.201,0.012,-0.106,-0.125,-0.049,-0.005,0.036,0.147,-0.05,-0.1,-0.041,0.037,-0.088,-0.021,-0.087,-0.013,0.056,0.012,0.078
